The experiment has as its target Endoplasmic reticulum aminopeptidase 2 (Homo sapiens) (UniProt Q6P179). The experiment can be described thus: ERAP2 aminopeptidase inhibitors, dose response, selectivity assay for selective ERAP1 modulator project, biochemical, fluorescence plate reader, cherry-picked, set 2 (AID 743320).

Potency and affinity values are given separately. The source made the active and inactive calls.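 Rule for the calls: active = signal drop whose fitted half-maximal potency is at most twice the top valid dose tested; inconclusive = flat curve inhibiting 30 to 70 percent, or a poor fit; inactive = the rest.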

Endoplasmic reticulum aminopeptidase 2 (Homo sapiens), sequence (Q6P179 whole entry, looked up): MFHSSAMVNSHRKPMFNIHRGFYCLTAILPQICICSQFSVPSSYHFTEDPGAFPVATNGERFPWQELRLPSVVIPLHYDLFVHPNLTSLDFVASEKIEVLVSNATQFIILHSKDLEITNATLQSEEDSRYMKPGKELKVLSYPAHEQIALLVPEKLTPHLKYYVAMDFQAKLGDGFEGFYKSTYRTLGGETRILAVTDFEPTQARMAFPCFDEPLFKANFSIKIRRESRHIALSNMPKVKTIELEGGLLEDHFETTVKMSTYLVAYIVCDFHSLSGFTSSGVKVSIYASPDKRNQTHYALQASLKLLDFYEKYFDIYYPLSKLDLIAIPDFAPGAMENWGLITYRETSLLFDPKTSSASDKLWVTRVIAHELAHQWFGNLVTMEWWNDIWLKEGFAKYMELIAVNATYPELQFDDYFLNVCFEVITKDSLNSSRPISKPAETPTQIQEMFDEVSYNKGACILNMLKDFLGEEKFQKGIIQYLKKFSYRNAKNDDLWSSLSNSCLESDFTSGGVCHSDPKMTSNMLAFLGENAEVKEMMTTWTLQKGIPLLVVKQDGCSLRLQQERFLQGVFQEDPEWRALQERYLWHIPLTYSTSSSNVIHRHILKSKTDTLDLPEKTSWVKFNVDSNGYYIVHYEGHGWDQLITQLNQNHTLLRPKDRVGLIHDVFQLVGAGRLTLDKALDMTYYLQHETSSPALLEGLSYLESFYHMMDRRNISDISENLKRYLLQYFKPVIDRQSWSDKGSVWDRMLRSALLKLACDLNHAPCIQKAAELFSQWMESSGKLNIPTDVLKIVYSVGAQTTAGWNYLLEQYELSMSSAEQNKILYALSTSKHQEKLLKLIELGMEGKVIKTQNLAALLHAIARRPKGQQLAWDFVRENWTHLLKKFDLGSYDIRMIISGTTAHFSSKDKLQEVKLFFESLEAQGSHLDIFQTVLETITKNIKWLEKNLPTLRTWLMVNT

Consider `CCCN(C)C[C@@H]1OCCCC[C@@H](C)Oc2ccc(NS(=O)(=O)c3ccc(F)cc3)cc2C(=O)N([C@H](C)CO)C[C@@H]1C`, for which the molecule was called inactive.
To `C[C@@H]1CCCCO[C@@H](CN(C)Cc2ccccc2)[C@@H](C)CN([C@H](C)CO)C(=O)c2cc(NS(=O)(=O)c3cccs3)ccc2O1` belongs “inactive”.
To `C[C@@H]1CCCCO[C@H](CN(C)Cc2ccc(C(=O)O)cc2)[C@@H](C)CN([C@H](C)CO)C(=O)c2cc(NC(=O)Nc3ccc(C(F)(F)F)cc3)ccc2O1` belongs “inactive”; to `C[C@@H]1CCCCO[C@@H](CN(C)Cc2ccc3c(c2)OCO3)[C@@H](C)CN([C@H](C)CO)C(=O)c2cc(NS(=O)(=O)c3cccs3)ccc2O1`, “inactive”; to `Cc1noc(C)c1NC(=O)N(C)C[C@@H]1Oc2c(NC(=O)Nc3ccccc3)cccc2C(=O)N([C@H](C)CO)C[C@@H]1C`, “inactive”.
To `O=C(CSc1cn[nH]n1)Nc1cccc(C(=O)O)c1` belongs “inactive”.
`CCCN(C)C[C@@H]1OCCCC[C@@H](C)Oc2ccc(NS(=O)(=O)c3ccc(C)cc3)cc2C(=O)N([C@@H](C)CO)C[C@@H]1C`: the molecule was classed as inactive.
To `Cc1ccc2nc3c(cc(C(=O)NCc4ccccc4)c(=N)n3CCCn3ccnc3)c(=O)n2c1` belongs “inactive”.
The result for `C[C@@H]1CCCCO[C@H](CN(C)C)[C@H](C)CN([C@H](C)CO)C(=O)c2cc(NS(=O)(=O)c3ccc(Cl)cc3)ccc2O1` reads “inactive”; that for `C[C@@H]1CCCCO[C@@H](CN(C)CC2CCCCC2)[C@H](C)CN([C@@H](C)CO)C(=O)c2cc(NC(=O)Nc3ccccc3)ccc2O1`, “inactive”.

The record behind these values is PubChem BioAssay AID743320 (Broad Institute, 2014).
